From PubChem BioAssay (NCI)
Compounds without any hit were thinned out: in the full panel of roughly 83,000, 20% have a hit.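 Single-concentration screen, 48 h exposure, 96-well plates. Endpoint: percent growth. Below 10 = active.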 The source made the active and inactive calls.

Legend:
Experiment in all cases: NCI-60 one-dose screen, 48 h (100 = growth as untreated, 0 = no growth, -100 = all killed)
Conditions in all cases: 10 µM unless noted
T-47D breast = tested on: T-47D breast
BT-549 breast = tested on: BT-549 breast
MDA-MB-435 melanoma = tested on: MDA-MB-435 melanoma
SW-620 colon = tested on: SW-620 colon
MCF7 breast = tested on: MCF7 breast
HCT-116 colon = tested on: HCT-116 colon
HCC-2998 colon = tested on: HCC-2998 colon
KM12 colon = tested on: KM12 colon

Measured: growth

N/C(=N\c1nc2c(Cl)cccc2s1)C(Cl)(Cl)Cl
inactive: T-47D breast 42.4% | BT-549 breast 111% | MDA-MB-435 melanoma 89.1% | SW-620 colon 82.5% | MCF7 breast 49.3% | HCT-116 colon 69.7% | HCC-2998 colon 72.9% | KM12 colon 41.5%

O=C1NC(=O)c2c1c1c3ccccc3ccc1c1[nH]c3ccccc3c21
inactive: T-47D breast 11.8% | SW-620 colon 28.2% | HCT-116 colon 14.4% | HCC-2998 colon 46.1%
active: BT-549 breast 7.84% | MDA-MB-435 melanoma 9.08% | MCF7 breast 3.61%

CS(=O)(=O)c1ccc2c(c1)c1c(n2Cc2ccc(Cl)cc2)CCCC1
inactive: T-47D breast 51.9% | BT-549 breast 89% | MDA-MB-435 melanoma 31.1% | SW-620 colon 74.1% | MCF7 breast 72.6% | HCT-116 colon 61.9% | HCC-2998 colon 85.5% | KM12 colon 66.6%

O=C1c2c(c3c4cccnc4[nH]c3c3ccc4ccccc4c23)C(=O)N1CCN1CCOCC1
inactive: T-47D breast 65.5% | BT-549 breast 65.6% | MDA-MB-435 melanoma 67.7% | SW-620 colon 47.1% | MCF7 breast 15.9% | HCT-116 colon 58.1% | HCC-2998 colon 82%

Oc1ccc(CSc2nnc(-c3ccc(Br)cc3)n2-c2ccccc2)c2cccnc12
inactive: T-47D breast 48.1% | BT-549 breast 40.3% | MDA-MB-435 melanoma 19.5% | SW-620 colon 26.6% | MCF7 breast 11% | HCT-116 colon 21.7% | HCC-2998 colon 44.9% | KM12 colon 26.3%

COc1cc2c3c(n(CCCN4CCCCC4)c(=O)c2cc1OC)-c1cc2c(cc1C3=O)OCO2
active: T-47D breast -64.6% | BT-549 breast -59.7% | MDA-MB-435 melanoma -81.4% | SW-620 colon -92.5% | MCF7 breast -75.5% | HCT-116 colon -71.9% | HCC-2998 colon -86.8% | KM12 colon -85.4%

O=C(COc1ccc(C2SCC(=O)N2c2ccc(F)cc2)cc1)c1ccccc1 (stereo unspecified)
inactive: T-47D breast 89.8% | BT-549 breast 93.4% | MDA-MB-435 melanoma 103% | SW-620 colon 116% | MCF7 breast 81.7% | HCT-116 colon 94.3% | HCC-2998 colon 106% | KM12 colon 92.4%

COc1cc(/C=N/n2cnc3oc(-c4ccccc4)cc3c2=N)cc(CN2CCCCC2)c1O
active: T-47D breast -33.1% | BT-549 breast -55.4% | MDA-MB-435 melanoma -91.8% | SW-620 colon -70% | MCF7 breast -80.5% | HCT-116 colon -89.1% | HCC-2998 colon -46.8% | KM12 colon -72.6%

N/C(=N\OC(=O)CSc1nc2ccccc2s1)c1ccc2ccccc2c1
inactive: T-47D breast 97.7% | BT-549 breast 100% | MDA-MB-435 melanoma 104% | SW-620 colon 100% | MCF7 breast 94.2% | HCT-116 colon 103% | HCC-2998 colon 107% | KM12 colon 103%

O=C(Cn1cc(CN2C(=O)c3ccc([N+](=O)[O-])cc3C2=O)nn1)Nc1ccccc1Br
inactive: T-47D breast 104% | BT-549 breast 115% | MDA-MB-435 melanoma 109% | SW-620 colon 97.4% | MCF7 breast 94.3% | HCT-116 colon 98.8% | HCC-2998 colon 101% | KM12 colon 102%

CN1CCN(c2nc(-c3cnc4ccccc4n3)cc3ccccc23)CC1
active: HCC-2998 colon -26.4%
inactive: T-47D breast 68.9% | BT-549 breast 85.7% | MDA-MB-435 melanoma 27.1% | SW-620 colon 11.5% | MCF7 breast 54.9% | HCT-116 colon 21.4% | KM12 colon 88.1%

Cc1nn(-c2ccc(Br)cc2)c2nc(CCl)[nH]c(=O)c12
inactive: T-47D breast 91.5% | BT-549 breast 101% | MDA-MB-435 melanoma 103% | SW-620 colon 110% | MCF7 breast 82.3% | HCT-116 colon 98.3% | HCC-2998 colon 105% | KM12 colon 83.6%

COc1ccc(NC(=O)[C@H](C)NC(=O)OC(C)(C)C)cc1C(=O)Nc1cccc(-c2cc(=O)c3c(OC)c(OC)c(OC)cc3o2)c1
active: T-47D breast -24.7% | BT-549 breast -85% | MDA-MB-435 melanoma 7.35% | SW-620 colon -25.6% | MCF7 breast -9.71% | HCT-116 colon -61.7% | HCC-2998 colon -60.8% | KM12 colon -36.4%

CS(=O)(=O)c1nccc(-c2c(-c3ccc(F)c(OCCc4ccc(F)cc4)c3)nc3sccn23)n1
active: T-47D breast -75.5% | MCF7 breast -61% | HCC-2998 colon -91% | KM12 colon -42.9%
inactive: BT-549 breast 57.2% | MDA-MB-435 melanoma 87.2% | SW-620 colon 67.1% | HCT-116 colon 47.6%

COc1ccc(-c2cc(-c3cccc4ccccc34)n3c(n2)nc2ccccc23)cc1
inactive: T-47D breast 24.2% | BT-549 breast 69.9% | MDA-MB-435 melanoma 53.4% | SW-620 colon 40.6% | MCF7 breast 19.6% | HCT-116 colon 37.9% | HCC-2998 colon 88.3% | KM12 colon 62.4%

COc1cc2c3c(n(CCCNC4CCC4)c(=O)c2cc1OC)-c1cc2c(cc1C3=O)OCO2
active: MDA-MB-435 melanoma -65.7% | SW-620 colon -15.4% | MCF7 breast -71.5% | HCT-116 colon -48.4% | HCC-2998 colon -89.3%
inactive: T-47D breast 53.5% | BT-549 breast 76% | KM12 colon 38.7%

COc1cc(/C=C/C(=O)c2ccc(NC(=O)CSc3nnc(-c4ccc5nc(-c6ccccc6)[nH]c5c4)o3)cc2)cc(OC)c1OC
inactive: T-47D breast 89% | BT-549 breast 81.6% | MDA-MB-435 melanoma 94.1% | SW-620 colon 98.8% | MCF7 breast 43.9% | HCT-116 colon 40.8% | HCC-2998 colon 111% | KM12 colon 90%

Cc1cccc(NC(c2cc3cccc4ccc5cccc2c5c43)c2nnnn2C(C)(C)C)c1C (stereo unspecified)
inactive: T-47D breast 68.4% | BT-549 breast 99.2% | MDA-MB-435 melanoma 93% | SW-620 colon 93.7% | MCF7 breast 66.9% | HCT-116 colon 70.5% | HCC-2998 colon 99.6% | KM12 colon 95.8%

N#Cc1c(NC(=O)c2ccccc2C(F)(F)F)sc2c1CCC(=O)C2
active: T-47D breast 1.79% | MDA-MB-435 melanoma 0.916% | SW-620 colon 3.92% | MCF7 breast 3.89% | HCT-116 colon 8.03% | KM12 colon 5.98%
inactive: BT-549 breast 11.7% | HCC-2998 colon 27.6%

O=C(/C=C1\C=CN(CCCCF)c2ccccc21)n1ccc2ccccc21
inactive: T-47D breast 91% | BT-549 breast 114% | MDA-MB-435 melanoma 106% | SW-620 colon 105% | MCF7 breast 91.8% | HCT-116 colon 105% | HCC-2998 colon 106% | KM12 colon 112%

O=C(Nc1cccc(Cl)c1)Nc1nc2ccc([N+](=O)[O-])cc2s1
active: T-47D breast -11.7% | BT-549 breast -28.7% | MDA-MB-435 melanoma -8.69% | SW-620 colon 3.71% | MCF7 breast 4.68% | HCT-116 colon 0.143% | HCC-2998 colon 5.59% | KM12 colon 0.174%

O=c1[nH]c2cc(Cl)ccc2n1C1CCN(c2ccc3nnc(Cl)n3n2)CC1
inactive: T-47D breast 86.6% | BT-549 breast 94.2% | MDA-MB-435 melanoma 98.4% | SW-620 colon 93.4% | MCF7 breast 81.1% | HCT-116 colon 106% | HCC-2998 colon 100% | KM12 colon 96.5%

C#C[C@]1(O)CC[C@H]2[C@@H]3CC=C4c5sc(Nc6nc(C)cc(OC)n6)nc5CC[C@]4(C)[C@H]3CC[C@@]21C
active: MCF7 breast 8.47%
inactive: T-47D breast 59% | BT-549 breast 48% | MDA-MB-435 melanoma 34.7% | SW-620 colon 23.6% | HCT-116 colon 42.7% | HCC-2998 colon 80.9% | KM12 colon 46.1%

O=S(=O)(NCCCNc1nccc(-n2cnc3ccccc32)n1)c1ccc(F)cc1
inactive: T-47D breast 25.5% | BT-549 breast 34.9% | MDA-MB-435 melanoma 64.6% | SW-620 colon 96.2% | MCF7 breast 63.7% | HCT-116 colon 58.7% | HCC-2998 colon 102% | KM12 colon 48.9%

O=C1Nc2cc(OC(F)(F)F)ccc2Oc2ccc(-c3ccnc(N4CCNCC4)c3)cc21
active: T-47D breast -61.9% | BT-549 breast -4.26% | MDA-MB-435 melanoma -95.7% | SW-620 colon -91.8% | MCF7 breast -55.7% | HCT-116 colon -91.4% | HCC-2998 colon -76.8% | KM12 colon -10.6%

O=C(Nc1ccc(F)cc1)c1cc(-c2ccc(F)cc2F)ccc1O
active: T-47D breast -4.71% | BT-549 breast -10.3% | MDA-MB-435 melanoma 5.11% | MCF7 breast 2.19% | HCT-116 colon 2.09% | KM12 colon 6.07%
inactive: SW-620 colon 17% | HCC-2998 colon 31.5%

CC(C)SC1=NC(=C(C(=N1)NC2=ClC=CC=C2)C#N)C3=CC=CC=C3
inactive: T-47D breast 55% | BT-549 breast 110% | MDA-MB-435 melanoma 62.3% | SW-620 colon 50.5% | MCF7 breast 39.9% | HCT-116 colon 27.9% | HCC-2998 colon 84.1% | KM12 colon 79.3%

N/C(=N\c1nc2ccc([N+](=O)[O-])cc2s1)C(Cl)(Cl)Cl
inactive: T-47D breast 30.7% | BT-549 breast 93.3% | MDA-MB-435 melanoma 83.6% | SW-620 colon 70.5% | MCF7 breast 40% | HCT-116 colon 53.9% | HCC-2998 colon 74% | KM12 colon 37.6%

Cc1ccc(-c2cc3nc(C(Cl)Cl)nc(-c4ccccc4)n3n2)cc1
inactive: T-47D breast 90.4% | BT-549 breast 95.8% | MDA-MB-435 melanoma 91.5% | SW-620 colon 79.5% | MCF7 breast 64.1% | HCT-116 colon 82.2% | HCC-2998 colon 65.3% | KM12 colon 65.8%

Nc1nc(N)c2c(n1)NC(c1ccccc1)CC(c1ccc(Nc3nc(NCCO)nc(Nc4ccc(Cl)cc4)n3)cc1)=N2 (stereo unspecified)
inactive: T-47D breast 62.1% | BT-549 breast 79.3% | MDA-MB-435 melanoma 41.8% | HCC-2998 colon 68.9% | KM12 colon 47%
active: SW-620 colon -83.3% | MCF7 breast -71.3% | HCT-116 colon -92.7%

CN1C(=O)/C(=C/C=C/c2ccco2)SC1=S
inactive: T-47D breast 63% | BT-549 breast 55.1% | MDA-MB-435 melanoma 95.8% | SW-620 colon 104% | MCF7 breast 24.2% | HCT-116 colon 54.4% | HCC-2998 colon 99.2% | KM12 colon 91.3%
